Source: PubChem BioAssay AID881 (National Center for Advancing Translational Sciences (NCATS), 2007)
About 610 (0.55%) of roughly 110,000 compounds were called active. Inconclusive results (about 3%) are left out. This excerpt belongs to a sample that is enriched for actives. A number with no mark means an inactive call. The call rests on the fitted dose curve; in most records, active means well fitted inhibition curve with a large enough effect; inconclusive means small, poorly fitted or top-dose-only effect; inactive means no such curve, though single readings can be large or run the other way.

These compounds were tested against Polyunsaturated fatty acid lipoxygenase ALOX15B (Homo sapiens) (UniProt O15296) (assay: qHTS Assay for Inhibitors of 15-hLO-2 (15-human lipoxygenase 2)). Details: purified 15hLO-2, xylenol orange hydroperoxide absorbance; series mostly up to 0.0915 µM; activity change, negative = inhibition: at the top concentration.
Description: Assay Overview: NIH Molecular Libraries Screening Centers Network [MLSCN] NIH Chemical Genomics Center [NCGC] MLSCN Grant: MH081283-01A1 PI Name: Holman, T.R., University of California, Santa Cruz Human lipoxygenase 15hLO-2 is a member of the closely related lipoxygenase family of enzymes which catalyze the site-specific oxidation of arachidonic acid to various hormone precursor molecules and as such is a candidate for drug development in a variety of disease areas, such as cancer and inflammation. Inhibition of 15hLO-2 activity was screened by utilizing arachidonic acid as a substrate. The extent of hydroperoxide product formation was measured by a secondary chromogenic reaction in which xylenol orange (XO, Sigma-Aldrich, cat. number 39,818-7) reacts with the ferric ions produced from the reaction between the hydroperoxide and ferrous ions. The Fe(III)-XO complex is characterized with red-shifted absorbance at 560 nm. A purified preparation of human 15hLO-2 was supplied by Professor Ted Holman, University of California, Santa Cruz.
Assay Protocol: Buffer: 25 mM Hepes pH 7.5, 0.01% Triton X-100. Reagents/Controls: Buffer in columns 3 and 4 as negative control (no enzyme). Substrate solution: 45 uM arachidonic acid (Sigma-Aldrich, St. Louis, MO) final concentration dispensed throughout the plate. Enzyme: 50 nM 15hLO-2 final concentration in columns 1, 2, 5-48. Column 1 is neutral (100% activity). Column 2 contained pin-transferred titration of NDGA (nordihidroguaiaretic acid, Sigma-Aldrich, N 5023, top concentration 10 mM in DMSO, then 1:2 dilution in duplicate). (Dilution factor: 23 nL into 4 uL.) Chromogenic detection reagent (divalent iron/xylenol orange, Fe-XO): 200 uM xylenol orange plus 300 uM ferrous ammonium sulfate prepared freshly in 50 mM sulfuric acid. Assay Steps: Three uL of enzyme were dispensed to 1536-well Greiner black clear bottom plates. Compounds and controls (23 nL) were transferred via Kalypsys PinTool. The plates were incubated for 15 min at room temperature, and then 1 uL of substrate solution was added to start the reaction. After room temperature incubation for 90 minutes, 4 uL of Fe-XO solution was added to each well followed by a short spin (1000 rpm, 15 sec) and the plates were then incubated for 30 min. The absorbance at 405 and 573 nm were measured using ViewLux (Perkin-Elmer) High-throughput CCD imager and absorbance protocol settings. The 573-to-405 absorbance ratio was used to compute reaction progress.
Further: nearly all actives have a fitted effect of over 60% in size.
On the % scale 0 is the no-effect control and ±100 the full control effect; potency means the concentration at half of the fitted maximal effect.

Polyunsaturated fatty acid lipoxygenase ALOX15B (Homo sapiens), sequence (O15296 whole entry, looked up): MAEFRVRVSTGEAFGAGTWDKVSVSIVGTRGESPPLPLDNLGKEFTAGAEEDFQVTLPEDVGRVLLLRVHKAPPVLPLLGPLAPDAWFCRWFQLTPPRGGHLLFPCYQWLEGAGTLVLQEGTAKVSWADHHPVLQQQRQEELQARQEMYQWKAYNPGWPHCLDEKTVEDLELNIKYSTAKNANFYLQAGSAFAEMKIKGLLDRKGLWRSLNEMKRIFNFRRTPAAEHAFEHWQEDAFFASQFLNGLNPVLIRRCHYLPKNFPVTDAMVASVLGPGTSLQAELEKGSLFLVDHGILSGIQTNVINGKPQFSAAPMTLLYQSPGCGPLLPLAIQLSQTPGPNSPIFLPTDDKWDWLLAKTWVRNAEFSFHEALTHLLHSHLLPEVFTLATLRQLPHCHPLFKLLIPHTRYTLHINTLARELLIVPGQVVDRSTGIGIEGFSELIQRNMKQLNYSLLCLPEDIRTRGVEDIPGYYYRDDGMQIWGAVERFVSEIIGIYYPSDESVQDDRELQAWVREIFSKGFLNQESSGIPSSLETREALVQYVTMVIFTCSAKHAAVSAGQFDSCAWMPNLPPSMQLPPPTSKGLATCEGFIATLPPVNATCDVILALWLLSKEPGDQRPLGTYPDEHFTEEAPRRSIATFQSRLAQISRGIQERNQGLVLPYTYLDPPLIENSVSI

Q: With `CC(C)CC(C)Nc1ccc(Nc2ccccc2)cc1` (stereo not given) as the compound, how does the Potency read?
A: Its Potency is 1.58 µM (active).

Q: `CC(=O)NC(=O)NC(C)Cc1ccccc1` (stereo not given) was tested. Which “activity change, negative = inhibition” value did it give?
A: The value was 10.7% [at 57.1 µM].

Q: `CCCCCCCCc1[se]c2ccccc2c1Br` was tested. Which “activity change, negative = inhibition” value did it give?
A: The value was -2.05%.

Q: How did the Potency turn out when `Clc1ccc(C(c2ccc(Cl)cc2)n2cc[n+](C[C@@H](OCc3ccc(Cl)cc3Cl)c3ccc(Cl)cc3Cl)c2)cc1` was run?
A: Its Potency is 25.1 µM (active).

Q: How did the “activity change, negative = inhibition” value turn out when `N#CC(C#N)=Cc1cc(O)c(O)c([N+](=O)[O-])c1` was run?
A: Its value is -26.2%.

Q: With `CN(C)[C@@H]1C(=O)C(C(N)=O)=C(O)[C@@]2(O)C(=O)C3=C(O)c4c(O)cccc4[C@@](C)(O)C3CC12` (stereo not given in full) as the compound, how does the “activity change, negative = inhibition” value read?
A: The value was 7.13%.

Q: For `COc1ccccc1-c1[se]c2ccccc2c1I`, which “activity change, negative = inhibition” value is on record?
A: The value was 10.7%.

Q: How did the “activity change, negative = inhibition” value turn out when `CC(C)(O/N=C(\C(=O)N[C@@H]1C(=O)N2C(C(=O)[O-])=C(C[n+]3ccccc3)CS[C@@H]12)c1csc(N)n1)C(=O)O` was run?
A: Its value is 36.8% [at 25.6 µM].

Q: `COC(=O)c1ccc2[se]c(CC3CCCCC3)c(I)c2c1` was tested. Which “activity change, negative = inhibition” value did it give?
A: Its value is -9.39%.

Q: How did the “activity change, negative = inhibition” value turn out when `CC(C)(O)c1[se]c2ccccc2c1I` was run?
A: Its value is -11.7%.
